Bioassay records as filed in PubChem BioAssay.
Sampled rows, rich in hits. Any-hit rate of the full collection: about 3.3%.
AmpC inh no detg: inhibitors of E. coli AmpC beta-lactamase without detergent; AmpC nitrocefin hydrolysis, absorbance 480 nm, 0.0001% Triton; Potency, µM (titrated, usually from 57.1 µM), for the others: top-dose activity change, negative = inhibition, hits mostly inhibitors; 0.52% of 330,000 active;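 further: plate controls were no compound for no effect and no enzyme for full effect; nearly all actives have a fitted effect of over 20% in size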
Target sequence (P00811 whole entry, looked up): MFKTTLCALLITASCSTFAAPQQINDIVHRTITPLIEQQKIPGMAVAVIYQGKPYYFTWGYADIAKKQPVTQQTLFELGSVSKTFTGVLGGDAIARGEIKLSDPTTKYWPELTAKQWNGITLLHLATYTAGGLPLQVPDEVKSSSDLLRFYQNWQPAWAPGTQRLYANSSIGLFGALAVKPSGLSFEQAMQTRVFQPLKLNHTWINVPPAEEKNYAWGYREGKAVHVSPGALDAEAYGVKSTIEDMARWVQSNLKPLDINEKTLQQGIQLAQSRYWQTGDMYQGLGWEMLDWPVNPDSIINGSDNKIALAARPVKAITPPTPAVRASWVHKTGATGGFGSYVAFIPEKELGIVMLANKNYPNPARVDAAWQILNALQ
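AmpC (5.3 nM in the dispensed reagent) in 20 mM phosphate pH 7.0 with 0.01% (detergent screen) or 0.0001% Triton X-100 was preincubated with compounds for 15 min at room temperature. Nitrocefin was then added from an 800 uM solution, and hydrolysis was followed at 480 nm.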
Sm TGR block: S. mansoni TGR enzyme inhibition | AID 485364 | 3% of 360,000 active | purified TGR, DTNB reduction, TNB absorbance 405 nm | Potency, µM (top dose mostly 114 µM), for the others: at the highest dose activity change, negative = inhibition, usual class: inhibitors | Q962Y6; further: nearly all actives have a fitted effect of over 60% in size
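Kinetic colorimetric format: TGR-catalysed, NADPH-driven DTNB reduction monitored via TNB absorbance. Enzyme dispensed at 20 nM; compound exposure 15 min at room temperature before reaction start.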
AmpC detergent: inhibitors of E. coli AmpC beta-lactamase with detergent. AmpC hydrolysis of nitrocefin, absorbance 480 nm, 0.01% Triton. Potency, µM (titrated, usually from 114 µM), for inactives: at the top dose activity change, negative = inhibition, actives largely listed as inhibitors. 0.041% of 370,000 active;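 further: 0% = no-compound wells and -100% = no-enzyme wells; nearly all actives have a fitted effect of over 25% in size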
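AmpC (5.3 nM in the dispensed reagent) in 20 mM phosphate pH 7.0 with 0.01% (detergent screen) or 0.0001% Triton X-100 was preincubated with compounds for 15 min at room temperature. Nitrocefin was then added from an 800 uM solution, and hydrolysis was followed at 480 nm.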
Starred values were filed as active, the others as inactive; [ ] = another dose, or the depositor's remark. The call rests on the fitted dose curve; in most records, active means well fitted curve in the direction sought with a large enough effect; inconclusive means small, poorly fitted or top-dose-only effect, or another doubt; inactive means no such curve, though single readings can be large; an effect the other way counts as inactive or inconclusive. Unless noted, on the % scale 0 is the no-effect control and ±100 the full control effect; potency means the concentration at half of the fitted maximal effect.

Results for CC1(c2ccccc2)NC(=O)N(CC(=O)Nc2ccc3c(c2)CCC3)C1=O (configuration not stated) ?
AmpC inh no detg: -18.7%

Results for COc1ccc(N2CCN(S(=O)(=O)CCNC(=O)Cc3ccc(Cl)cc3)CC2)cc1 ?
Sm TGR block: -1.7%; AmpC detergent: 14.6%

Results for C/C(=N\NC(=O)CSCc1ccccc1Cl)c1cccc(NC(=O)c2ccccc2)c1 ?
AmpC inh no detg: 22.4µM*; Sm TGR block: 0.0%; AmpC detergent: -4.9%

How did COc1ccc(OC)c(CCNC(=O)c2cc3c(s2)-c2c(C)cccc2OC3)c1 do in these assays?
Sm TGR block: -16.3%; AmpC detergent: 19.3%

How did Cc1cccc(S(=O)(=O)N2CCn3cccc3C2C)c1 (configuration not stated) do in these assays?
AmpC inh no detg: -32.6%; Sm TGR block: 44.7µM*; AmpC detergent: 2.3%

Results for CN1C(=O)C(=Cc2coc3ccccc3c2=O)C(=O)N(C)C1=O ?
AmpC inh no detg: -10.3%; Sm TGR block: 10µM*; AmpC detergent: 6.3%

What do the screens show for `Cc1cc(=O)oc(C)c1C(=O)NCc1ccco1`?
AmpC inh no detg: -30.8%; Sm TGR block: 44.7µM*; AmpC detergent: -0.2%

What do the screens show for `CCNC(=S)N1CCN(S(=O)(=O)/C=C/c2ccccc2)CC1`?
AmpC inh no detg: 5.7%; Sm TGR block: -9.6%; AmpC detergent: inconclusive

How did Cc1ccc(C(=O)NCc2ccco2)cc1 do in these assays?
AmpC inh no detg: -1.1%; Sm TGR block: 9.1%; AmpC detergent: -4.8%

What do the screens show for `C/C(=N\O)c1cccc(Br)c1`?
AmpC inh no detg: -22.8%; Sm TGR block: -6.4%; AmpC detergent: 6.7%

What do the screens show for `Cc1cc(/C=C2\SC(=S)NC2=O)c(C)n1-c1cccc(O)c1`?
AmpC inh no detg: 17.8µM*; Sm TGR block: -28.0%; AmpC detergent: 6.4%

How did Cc1ccc(NCCC(=O)c2ccccc2)cc1Cl do in these assays?
AmpC inh no detg: -24.5%; Sm TGR block: -34.4%; AmpC detergent: -4.8%

Results for O=C(CN(C(=O)CCC(=O)Nc1ccccn1)c1ccccc1F)NCc1ccc2c(c1)OCO2 ?
AmpC inh no detg: -18.3%; Sm TGR block: -4.5%; AmpC detergent: -12.4%

How did COc1ccc(OCC2CCNCC2)cc1 do in these assays?
AmpC inh no detg: -11.0%; Sm TGR block: 35.5µM*; AmpC detergent: -4.0%

How did Cc1ccc(-c2cc(-c3ccccc3Cl)c(C#N)c(N)n2)o1 do in these assays?
AmpC inh no detg: -30.6%; Sm TGR block: inconclusive; AmpC detergent: -12.6%

How did CCOC(=O)C1=C(C)C(c2ccccc2OC)NC(=S)N1 (configuration not stated) do in these assays?
AmpC inh no detg: -28.0%; Sm TGR block: 1.9%; AmpC detergent: inconclusive

Results for Cc1ccc(N2CCN(C(=O)c3cccs3)CC2)cc1C ?
AmpC inh no detg: -11.1%; Sm TGR block: 35.5µM*; AmpC detergent: inconclusive

How did C#CCOCCOCCOCCNc1nc(N2CCN(C(=O)C(Cc3cc4ccccc4[nH]3)n3cc(C(N)Cc4ccc(O)cc4)nn3)CC2)nc(N2CCN(C(=O)C(Cc3cc4ccccc4[nH]3)n3cc(C(N)Cc4ccc(O)cc4)nn3)CC2)n1 (configuration not stated) do in these assays?
AmpC inh no detg: 89.3%; Sm TGR block: -14.8%; AmpC detergent: 2.8%

Results for Cc1ccc(N2C(=O)C3ON(c4ccccc4)C(c4ccncc4)C3C2=O)cc1 (configuration not stated) ?
AmpC inh no detg: 104.0%; Sm TGR block: 15.8µM*; AmpC detergent: 10.6%

What do the screens show for `COc1ccc(NC(=O)C(CCS(C)(=O)=O)NC(C)=O)cc1` (configuration not stated)?
AmpC inh no detg: -6.1%; Sm TGR block: -1.4%; AmpC detergent: -6.3%

How did O=C(O)Cc1sc(Nc2cccc3ccccc23)nc1-c1ccc(Cl)cc1 do in these assays?
AmpC inh no detg: 7.94µM*; Sm TGR block: -5.4%; AmpC detergent: 0.3%

How did O=C(CSc1nnc(Cc2cccs2)n1Cc1ccco1)Nc1cc(Cl)cc(Cl)c1 do in these assays?
AmpC inh no detg: -30.6%; Sm TGR block: 35.5µM*; AmpC detergent: -1.7%

How did COc1cc(Nc2nc(-c3ccccc3)c3cc(C)ccc3n2)cc(OC)c1OC do in these assays?
AmpC inh no detg: 20.4%; Sm TGR block: 39.8µM*; AmpC detergent: inconclusive

How did CCC(=O)Nc1ccccc1-c1nc2ccccc2n(CC(=O)c2ccc(Br)cc2)c1=O do in these assays?
Sm TGR block: 0.8%; AmpC detergent: 14.8%

What do the screens show for `O=S(=O)(O/N=C1\CCCc2ccccc21)c1ccccc1`?
AmpC inh no detg: -7.7%; Sm TGR block: -1.4%; AmpC detergent: 3.7%

What do the screens show for `Cc1cccc(NC(=S)NNC(=O)COc2ccc(Cl)cc2Cl)c1`?
AmpC inh no detg: -24.9%; Sm TGR block: -20.5%; AmpC detergent: -6.8%

What do the screens show for `O=C(NCc1ccco1)c1ccc2ccccc2c1`?
AmpC inh no detg: -15.1%; Sm TGR block: -34.7%; AmpC detergent: -8.3%

How did CC[n+]1c(/C=C2/C=C(C)CC(C)C2)sc2ccccc21 (configuration not stated) do in these assays?
AmpC inh no detg: -19.9%; Sm TGR block: 39.8µM*; AmpC detergent: 2.7%

What do the screens show for `O=C(O)c1ccccc1Nc1ccc([N+](=O)[O-])cc1C(=O)O`?
AmpC inh no detg: -14.8%; Sm TGR block: -13.6%; AmpC detergent: 7.3%

Results for O=C(c1ccc(Br)o1)N1CCC(c2nc3ccccc3[nH]2)CC1 ?
AmpC inh no detg: -8.5%; Sm TGR block: 39.8µM*; AmpC detergent: inconclusive

Results for C/C(=N\NC(=O)c1nn(C)c(C)c1Br)c1ccc(NC(=O)c2ccccc2F)cc1 ?
AmpC inh no detg: -6.6%; Sm TGR block: -2.4%; AmpC detergent: -6.7%

How did O=C1C=C(NCc2ccccc2)c2ccccc2C1=O do in these assays?
AmpC inh no detg: -42.4%; Sm TGR block: 28.2µM*; AmpC detergent: -2.1%

How did COc1ccc(NC(=O)C(=O)NNC(=O)C(C)Oc2ccc(Cl)cc2Cl)cc1 (configuration not stated) do in these assays?
AmpC inh no detg: 31.6µM*; Sm TGR block: 7.0%; AmpC detergent: -8.7%

How did CCCCNC(=O)NC1CCCC1 do in these assays?
AmpC inh no detg: -10.0%; Sm TGR block: -6.1%; AmpC detergent: inconclusive

Results for COC(=O)C1=C(O)/C(=C/c2cccc(OC)c2O)N=C1C ?
AmpC inh no detg: -0.2%; Sm TGR block: 2.3%; AmpC detergent: 2.0%

How did CC(=O)NC(=S)c1c(N)n(Cc2ccccc2)c(=O)n(C)c1=O do in these assays?
AmpC inh no detg: -35.2%; Sm TGR block: -5.5%; AmpC detergent: 5.1%

How did O=C(OCC(=O)N1CCN(C(=O)c2ccco2)CC1)c1cc(-c2ccc(Cl)c(Cl)c2Cl)nc2ccccc12 do in these assays?
AmpC inh no detg: 18.1%; Sm TGR block: 0.0%; AmpC detergent: inconclusive

What do the screens show for `COc1cc2c(cc1OC)C1O[C@](c3ccsc3)(C2)Oc2c1c(=O)oc1ccc(F)cc21`?
AmpC inh no detg: 138.3%[11.4 µM]; Sm TGR block: inconclusive; AmpC detergent: 4.0%[22.9 µM]

Results for C/C(=N\NC(=O)c1ccccc1O)c1cccc(NC(=O)c2ccccc2)c1 ?
AmpC inh no detg: -56.2%; Sm TGR block: 7.9%; AmpC detergent: -14.3%

What do the screens show for `Cc1c(/C=N\NC(=O)C2COc3ccc(C(C)(C)C)cc3O2)c2ccccc2n1C` (configuration not stated)?
AmpC inh no detg: -27.4%; Sm TGR block: 8.8%; AmpC detergent: 0.0%

What do the screens show for `O=C(C1=C(O)C(=O)N(CCN2CCOCC2)C1c1ccc(Br)cc1)c1cc2ccccc2o1` (configuration not stated)?
AmpC inh no detg: 42.7%; Sm TGR block: 31.6µM*; AmpC detergent: -7.4%
